# Test results reported in PubChem BioAssay AID2012 (Sanford-Burnham Center for Chemical Genomics, 2009).
# Among all 290,000 compounds or so, about 2,700 (0.93%) were called active. No rule for the calls is given here. The list comes from a sample in which actives are over-represented; it also holds similar structures and randomly drawn compounds.
# Target: Eukaryotic translation initiation factor 4H (Homo sapiens) (UniProt Q15056)
# Experiment: eIF4H binding inhibition – biochemical, uHTS, fluorescence polarization, translation initiation inhibitor project, primary screen (AID 2012);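 also: calls also rest on retests at 20 µM and on dose response follow-up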
# Details: eIF4H fluorescence polarization binding assay, stronger effect = higher value
SMILES,inhibition (at 35 µM),"inhibition (confirmation average, at 20 µM) [%]"
COc1cc([C@H](Cc2ccccc2)NC(C)=O)oc(=O)c1,100% (active),
CN(C(=O)C1CCN(c2ncnc3c2nc2n3CCCCC2)CC1)C1CCCCC1,-2.5% (inactive),
CNC(=S)N1CCC(NC(=O)C(Cc2ccc(F)cc2)NC(C)=O)CC1 (centres undefined),63.8% (active),
C=CCn1c(C23CC4CC(CC(C4)C2)C3)n[nH]c1=S,-9.9% (inactive),
CCOC(=O)CNC(=O)CSc1nc2cccnc2n1CC,5.8% (inactive),
Cc1cc(S(=O)(=O)N2CCOCC2)ccc1OCC(=O)N1CCOCC1,-9.8% (inactive),
O=C(CC12CC3CC(CC(C3)C1)C2)NCc1ccco1,-1% (inactive),
Cc1ccc(C)c(SCc2nc3sc(C(=O)O)c(C)c3c(=O)[nH]2)c1,2.9% (inactive),
O=C(N/N=C/c1cc(Cl)cc([N+](=O)[O-])c1O)C(O)(c1ccccc1)c1ccccc1,1.2% (inactive),
O=C(NC1CCCC1)C(c1ccc(Cl)cc1)N(C(=O)c1csnn1)C1CC1 (centres undefined),-6.1% (inactive),
CCCc1cc(=O)n2[nH]c(C)c(-c3ccc(Cl)cc3)c2n1,11.3% (inactive),
O=C(CSc1ccc(-c2ccc(Br)cc2)nn1)NCC1CCCO1 (centres undefined),3.3% (inactive),
COC(=O)[C@@H]1CCCN1C(=O)c1cc(COc2cccc3cccnc23)on1,4.3% (inactive),
CNc1nc(-c2ccccc2)cc(-c2ccccc2)n1,-3.9% (inactive),
Oc1c(Cl)cc(Cl)c(Cl)c1Cc1c(O)c(Cl)cc(Cl)c1Cl,51% (active),96.3
Cn1cccc1/C=C1\SC(=O)N(CC(=O)Nc2ccc(F)cc2)C1=O,1.6% (inactive),
Cc1cccc(NC(=O)/C(=C\c2ccco2)NC(=O)c2ccccc2)c1,57.6% (active),
Cc1cc(=O)n2[nH]c(-c3cccc(Cl)c3)cc2n1,-7.1% (inactive),
CCOc1ccc(-c2n[nH]c(=S)n2/N=C/c2cc3c(cc2[N+](=O)[O-])OCO3)cc1,86.2% (active),80.4
Cc1cc(/C=C2\SC(=O)N(C)C2=O)c(C)n1-c1cccc(C(=O)O)c1,89.5% (active),
Cn1cccc1/C=N/NC(=O)CNc1cccc2ccccc12,-6.2% (inactive),
CSCCC(NS(=O)(=O)c1ccccc1F)C(=O)N1CC=C(c2ccccc2)CC1 (centres undefined),0% (inactive),
C=CCn1c(=O)c(C(=O)Nc2ncccc2O)c(O)c2ccccc21,22% (inactive),
Cc1c(-c2cccc(Cl)c2)nc2ccccc2c1C(=O)OCC(=O)N(C)C1CCS(=O)(=O)C1 (centres undefined),-7% (inactive),

SMILES,inhibition (at 35 µM),"inhibition (confirmation average, at 20 µM) [%]"
O=C(N/N=C/c1ccc(OCc2ccccc2)cc1)c1ccc(O)cc1,-5.8% (inactive),
CSCCC(NC(=O)c1ccco1)C(=O)OCC(=O)Nc1ncc(Cl)c(C)c1Cl (centres undefined),4.5% (inactive),
Cc1cc(C(=O)COC(=O)C2CC2)c(C)n1-c1ccc(F)cc1,4.9% (active),52.5
O=C(COc1ccc([N+](=O)[O-])cc1)Nc1ccc(N2CCCC2)cc1,13.8% (inactive),
COc1ccc(-c2nnn(CC(=O)N(CCO)C(C(=O)NC3CCCC3)c3ccc(F)cc3)n2)cc1 (centres undefined),-0.3% (inactive),
CC(Cc1ccccc1)C(=O)N(C)Cc1ccccc1 (centres undefined),-2.7% (inactive),
COC(=O)COc1ccc2c(=O)c(Oc3ccccc3Br)coc2c1,5.6% (inactive),
CCOc1ccc(OCC(=O)Nc2c3c(nn2C(C)(C)C)CS(=O)(=O)C3)cc1,-13.7% (inactive),
COc1ccccc1C1=Nc2cccc3cccc(c23)N1,99.8% (active),108
COc1ccc(NS(=O)(=O)c2ccc(N3CCN(CCO)CC3)c([N+](=O)[O-])c2)cc1,-9.3% (inactive),
CC(C)(C)C1C/C(=C/c2ccco2)C(=O)/C(=C/c2ccco2)C1 (centres undefined),71.6% (active),82.6
CC[C@]1(c2ccccc2OC)C(=O)N(C(=O)OC)N1C(=O)OC,2.4% (inactive),
Cc1cccc(NC(=O)CN2C(=O)c3ccccc3C2=O)c1C,9.4% (inactive),
CCOC(=O)C1=C(C)NC(=S)NC1c1cccs1 (centres undefined),-5% (inactive),
COc1ccc(N2CCN(C(=S)Nc3ccc(S(N)(=O)=O)cc3)CC2)cc1,-13.4% (inactive),
COc1ccc(Cc2nnc(NC(=O)Cc3cccs3)s2)cc1,71.3% (active),
CCc1nnc(NC(=O)c2nc3nccc(C)n3n2)s1,-4% (inactive),
COc1ccc(S(=O)(=O)N2CCOC2CNC(=O)C(=O)NCc2ccncc2)cc1C (centres undefined),-2.1% (inactive),
O=C(CCC(=O)n1ncc2ccccc21)NCc1ccccc1Cl,-5.2% (inactive),
COc1ccc2[nH]c(=O)c(C3c4cc(OC)c(OC)cc4CCN3C(=O)c3ccco3)cc2c1 (centres undefined),-6.8% (inactive),
CCc1c(C)nc2cc(-c3cccs3)[nH]n2c1=O,4.5% (inactive),
CC(c1ccccn1)N(C)C(=O)c1ccc2nc(Cc3cccc(Cl)c3)oc2c1 (centres undefined),-0.5% (inactive),
CC(/C=N/NC(=O)c1ccncc1)=C\c1ccco1,25.2% (inactive),
CN1/C(=C\C=C2\N=C(c3ccc(F)cc3)OC2=O)C(C)(C)c2ccccc21,128% (active),97

SMILES,inhibition (at 35 µM),"inhibition (confirmation average, at 20 µM) [%]"
C=CCn1c(=S)[nH]c2scc(-c3ccco3)c2c1=O,94.1% (active),
O=C(/C=C/c1ccco1)Nc1ccc(Oc2ccccc2)cc1,2.4% (inactive),
O=C(c1cc(S(=O)(=O)N2CCOCC2)ccc1Cl)N1CCOCC1,-2.4% (inactive),
COc1cc(CC(=O)NCc2cccs2)cc(OC)c1OC,-15% (inactive),
CN(C)S(=O)(=O)N1CCC(Oc2cccc(C(=O)NCCCC3CCCC3)c2)CC1,-18.3% (inactive),
CCOc1ccccc1NC(=O)CCc1nnc2ccc(NCc3ccco3)nn12,13.1% (inactive),
CCOc1cc(/C=C2\SC(N3CCCC(C)C3)=NC2=O)ccc1O (centres undefined),1.3% (inactive),
O=[N+]([O-])c1ccccc1/C=C/CN1CCCC(CO)C1 (centres undefined),-4.3% (inactive),
Cc1ccc(-n2ncc3c2CC(C)(C)CC3NC(=O)Cc2c(C)noc2C)cc1 (centres undefined),5.3% (inactive),
CC(=O)NCCNC(=O)c1cc(-c2cccc3ccccc23)nc2ccccc12,0.8% (inactive),
Cc1ccc(C(C[N+](=O)[O-])c2c(C)cc3ccccn23)cc1 (centres undefined),54.1% (active),84.9
Cc1c2cnn(CC(=O)NCCCN3CC(C)CC(C)C3)c(=O)c2c(C)n1Cc1ccc(Cl)cc1 (centres undefined),-3.1% (inactive),
CCCCc1ccc(NC(=O)NCc2cccnc2)cc1,-1.5% (inactive),
O=S(=O)(c1ccc(Cl)cc1)c1nc(-c2ccccc2F)oc1NCCN1CCOCC1,-7.4% (inactive),
O=C(NCCCn1ccnc1)C(=O)NCC1OCCN1S(=O)(=O)c1cc(F)ccc1F (centres undefined),86.5% (active),
COc1ccc(NS(=O)(=O)c2cc(NC(=O)C3CCCCC3)ccc2N2CCOCC2)cc1,13.7% (active),81.1
N#CC1=C(N)C(C#N)(C#N)[C@H](c2ccsc2)[C@H]2COCC=C12,113% (inactive),-3.8
Fc1ccccc1N=C1Nc2cccc3cccc1c23,-3.8% (inactive),
Cc1ccc(NC(=O)CSc2nn3c(=O)c(C)nnc3s2)cc1Cl,-27.5% (inactive),
COc1ccccc1OCc1ccc(C(=O)N2CCN(C)CC2)o1,0.9% (inactive),
Cc1cccc(NS(=O)(=O)c2ccc(-c3cnc(C4CC4)o3)cc2)c1,-2.4% (inactive),
COc1ccc(S(=O)(=O)NCCCCOc2ccc(Cl)cc2)cc1,25.8% (inactive),
O=C(CSc1ncccn1)N1CCCC1,-5.6% (inactive),
Oc1cccc(/C=N/Nc2ccc(Cl)nn2)c1O,24.2% (inactive),

SMILES,inhibition (at 35 µM),"inhibition (confirmation average, at 20 µM) [%]"
CC(=O)N1c2ccc(S(=O)(=O)N(C)CC(=O)N(C)Cc3ccccc3)cc2CC1C (centres undefined),2.8% (inactive),
Cc1cc(C)c2nc(-c3ccco3)cc(C(=O)O)c2c1,103% (active),
COc1ccccc1CCNC(=O)c1c(C)nn(CC(C)C)c1Cl,-10.7% (inactive),
COc1ccc(-c2csc(NC3OC(=O)c4ccccc43)n2)cc1 (centres undefined),2.1% (inactive),
C=CCOc1ccc(C(=O)Nc2ccccc2C(=O)N2CCCC2)cc1,0.5% (inactive),
COc1cccc(C2Nc3cccc4cccc(c34)N2)c1,59.9% (active),98.5
O=C(CCc1ccccc1)Nc1ccnn1C1CCN(Cc2ccc(OCCO)cc2)CC1,5.2% (inactive),
COc1cc2c(cc1OC)CN(C(=O)c1cc(S(=O)(=O)N3CCCCC3)ccc1Cl)CC2,-13.7% (inactive),
Cc1ccccc1C(=O)NC(=S)NC1CC1,-17.7% (inactive),
COCCCNC(=O)Cc1ccc(-n2c(C)nc3cccnc32)cc1,63.6% (inactive),13.7
COCC(C)n1c(C)cc(C(=O)COc2ccc(C)nc2[N+](=O)[O-])c1C (centres undefined),70.1% (active),70.5
Cc1nc(NC(=O)c2ccc3c(c2)OCCO3)ccc1Br,-4.6% (inactive),
CCOc1ccc(N(CC(=O)NCC2CCCO2)S(=O)(=O)c2ccc(C)cc2)cc1 (centres undefined),11.5% (inactive),
COc1ccc(N(CC(=O)NCCSCc2cccc(Cl)c2)S(C)(=O)=O)cc1,-10.9% (inactive),
O=S(=O)(Oc1ccccc1C(=S)N1CCOCC1)c1ccc(Cl)cc1,1% (inactive),
COc1ccc(CN2CCN(C(=O)CCC(=O)Nc3nnc(C(C)C)s3)CC2)cc1F,-7.1% (inactive),
COc1ccc(NC2=CC(=S)NC(C)(C)C2)cc1,67.8% (active),62.7
Clc1ccccc1CSc1nnc(-c2ccco2)c(-c2ccco2)n1,96.6% (active),94.4
COc1ccccc1N1CCN(S(=O)(=O)c2ccc(Cl)cc2)CC1,-8.3% (inactive),
COc1ccc(N(CC(=O)Nc2cc(OC)ccc2OC)S(=O)(=O)c2c(C)noc2C)cc1,-10.2% (inactive),
Cc1cccc(-c2nc3ccc(C(=O)NCCN4CCN(C)CC4)cc3nc2-c2cccc(C)c2)c1,-1.5% (inactive),
Cc1ccc(-n2c(C)cc(C(=O)CN3C(=O)C(=O)N(C4CCCC4)C3=O)c2C)cc1,1.2% (inactive),
Cc1ccc(S(=O)(=O)N2CCC(C)CC2)cc1C(=O)NCc1ccccn1,-2.5% (inactive),
